PubChem BioAssay AID1159580 (chemical genetic matrix, 2015)
Where “and” joins values, the source holds several entries; their conditions need not be identical. Identical values can stand only once. The campaign covered roughly 5,500 compounds. About 2,000 (36%) were called active. Roughly 18% stayed inconclusive and do not appear here. Cut-off read from the data, not from the text of the source: active = normalized growth mostly below about 0.91 (no sharp cut-off); inconclusive = no clear call, values can overlap the other calls; inactive = mostly above about 0.92. The list shows a part of the results.

Experiment: chemical genetic growth profiling, strain panel (AID 1159580);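 note: tested at 20 µM; growth read once vehicle control cultures reached saturation at 30 °C; 1 = growth at the plate median or of vehicle wells; lower values mean less growth of the strain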
Conditions: S. cerevisiae deletion strains, growth OD

Measured: normalized growth

Cn1c(=O)c2c(ncn2CC(O)CO)n(C)c1=O (configuration not stated)
inactive: locus YAL013W, strain DEP1, active compounds read low 1.01 | locus YAL021C, strain ccr4, active compounds read low 0.97 | locus YAL026C, strain drs2, active compounds read low 0.967 | locus YAL030W, strain snc1, active compounds read low 0.989 | locus YBL061C, strain skt5, active compounds read low 0.992 | locus YBR009C, strain hhf1, active compounds read low 0.982 | locus YBR021W, strain FUR4, active compounds read low 1.03 | locus YBR023C, strain chs3, active compounds read low 1 | locus YBR171W, strain sec66, active compounds read low 0.978 | locus YBR229C, strain ROT2, active compounds read low 1.01 | locus YBR231C, strain swc5, active compounds read low 1 | locus YBR279W, strain paf1, active compounds read low 0.972 | locus YCL011C, strain gbp2, active compounds read low 0.99 | locus YCL016C, strain dcc1, active compounds read low 1.01 | locus YCL029C, strain bik1, active compounds read low 0.96 | locus YCL061C, strain MRC1, active compounds read low 1 | locus YCL069W, strain vba3, active compounds read low 0.953 | locus YCR088W, strain abp1, active compounds read low 0.989 | locus YDL005C, strain med2, active compounds read low 0.972 | locus YDL035C, strain GPR1, active compounds read low 1.05 | locus YDL040C, strain nat1, active compounds read low 0.986 | locus YDL074C, strain BRE1, active compounds read low 1.02 | locus YDL101C, strain DUN1, active compounds read low 0.995 | locus YDL185W, strain tfp1, active compounds read low 0.954 | locus YDL192W, strain arf1, active compounds read low 0.972 | locus YDR001C, strain nth1, active compounds read low 0.97 | locus YDR069C, strain doa4, active compounds read low 0.958 | locus YDR101C, strain arx1, active compounds read low 1.01 | locus YDR137W, strain rgp1, active compounds read low 0.986 | locus YDR159W, strain sac3, active compounds read low 0.942 | locus YDR162C, strain NBP2, active compounds read low 1.02 | locus YDR195W, strain ref2 0.951 | locus YDR297W, strain sur2, active compounds read low 0.991 | locus YDR318W, strain mcm21, active compounds read low 0.977 | locus YDR334W, strain swr1, active compounds read low 0.973 | locus YDR335W, strain msn5, active compounds read low 0.981 | locus YDR388W, active compounds read low 0.988 | locus YDR392W, strain spt3, active compounds read low 0.939 | locus YDR502C, strain sam2, active compounds read low 0.984 | locus YEL003W, strain gim4, active compounds read low 0.981 | locus YEL037C, strain rad23, active compounds read low 0.972 | locus YEL061C, strain CIN8 (second series), active compounds read low 0.97 | locus YEL061C, strain CIN8, active compounds read low 0.997 | locus YER015W, strain faa2, active compounds read low 0.993 | locus YER016W, strain bim1, active compounds read low 0.951 | locus YER110C, active compounds read low 0.943 | locus YER111C, strain swi4, active compounds read low 0.988 | locus YER155C, strain BEM2 (second series), active compounds read low 0.953 | locus YER155C, strain BEM2, active compounds read low 1 | locus YER167W, strain BCK2, active compounds read low 0.996 | locus YFR010W, strain ubp6, active compounds read low 0.967 | locus YGL078C, strain dbp3, active compounds read low 0.978 | locus YGL086W, strain mad1, active compounds read low 1.01 | locus YGL167C, strain pmr1, active compounds read low 0.989 | locus YGL173C, strain kem1, active compounds read low 0.97 | locus YGL227W, strain vid30, active compounds read low 0.987 | locus YGL240W, strain doc1, active compounds read low 0.973 | locus YGL248W, strain PDE1, active compounds read low 0.995 | locus YGL253W, strain hxk2, active compounds read low 0.972 | locus YGR078C, strain PAC10, active compounds read low 1.01 | locus YGR135W, strain pre9, active compounds read low 0.954 | locus YGR252W, strain gcn5, active compounds read low 0.987 | locus YHR013C, strain ard1, active compounds read low 0.975 | locus YHR027C, strain rpn1, active compounds read low 0.981 | locus YHR030C, strain SLT2, active compounds read low 1 and 1.02 | locus YHR079C, strain IRE1 (second series), active compounds read low 0.968 | locus YHR079C, strain IRE1, active compounds read low 1.08 | locus YHR094C, strain hxt1, active compounds read low 0.984 | locus YHR129C, strain ARP1, active compounds read low 1.01 | locus YHR142W, strain chs7, active compounds read low 0.992 | locus YHR200W, strain rpn10, active compounds read low 0.97 | locus YIL066C, strain RNR3, active compounds read low 1.01 | locus YIL073C, strain SPO22, active compounds read low 0.908 | locus YIL125W, strain kgd1, active compounds read low 0.992 | locus YIR030C, strain dcg1, active compounds read low 0.949 | locus YJL092W, strain hpr5, active compounds read low 0.998 | locus YJL095W, strain BCK1 (second series), active compounds read low 0.989 | locus YJL095W, strain BCK1, active compounds read low 0.982 and 1.02 | locus YJL115W, strain asf1, active compounds read low 0.979 | locus YJL129C, strain trk1, active compounds read low 0.994 | locus YJL134W, strain LCB3, active compounds read low 1 | locus YJL154C, strain vps35, active compounds read low 0.972 | locus YJL164C, strain tpk1, active compounds read low 0.998 | locus YJL166W, strain qcr8, active compounds read low 1.04 | locus YJL168C, strain set2, active compounds read low 0.98 | locus YJL187C, strain SWE1 (second series), active compounds read low 0.988 | locus YJL187C, strain SWE1, active compounds read low 0.981 | locus YJR043C, strain POL32, active compounds read low 1.06 | locus YJR066W, strain TOR1, active compounds read low 0.952 | locus YKL009W, strain mrt4, active compounds read low 0.979 | locus YKL068W, active compounds read low 0.982 | locus YKL085W, strain MDH1 (second series), active compounds read low 1.01 | locus YKL085W, strain MDH1, active compounds read low 1.01 | locus YKL160W, strain elf1, active compounds read low 1.06 | locus YKR001C, strain vps1, active compounds read low 0.975 | locus YKR026C, strain gcn3, active compounds read low 0.974 | locus YKR091W, strain srl3, active compounds read low 0.994 | locus YLL001W, strain dnm1, active compounds read low 1.03 | locus YLL026W, active compounds read low 0.987 | locus YLL041C, strain sdh2, active compounds read low 0.979 | locus YLR027C, strain aat2, active compounds read low 0.973 | locus YLR039C, strain RIC1, active compounds read low 1.01 | locus YLR058C, strain SHM2, active compounds read low 0.996 | locus YLR102C, strain apc9, active compounds read low 0.975 | locus YLR113W, strain HOG1, active compounds read low 1.06 | locus YLR221C, strain rsa3, active compounds read low 1.03 | locus YLR258W, strain gsy2, active compounds read low 0.985 | locus YLR262C, strain YPT6 (second series), active compounds read low 0.991 | locus YLR262C, strain YPT6, active compounds read low 0.939 | locus YLR268W, strain sec22, active compounds read low 0.966 | locus YLR320W, strain mms22, active compounds read low 1.04 | locus YLR330W, strain CHS5, active compounds read low 0.999 | locus YLR342W, strain FKS1 (second series), active compounds read low 1.08 | locus YLR342W, strain FKS1, active compounds read low 0.983 | locus YLR357W, strain rsc2, active compounds read low 0.989 | locus YLR370C, strain arc18, active compounds read low 0.981 | locus YLR371W, strain rom2, active compounds read low 0.963 | locus YLR384C, strain iki3, active compounds read low 0.98 | locus YLR418C, strain cdc73, active compounds read low 0.996 | locus YML016C, strain PPZ1, active compounds read low 1.01 | locus YML032C, strain rad52, active compounds read low 0.988 | locus YML120C, strain ndi1, active compounds read low 1.01 | locus YML124C, strain tub3, active compounds read low 0.988 | locus YMR058W, strain fet3, active compounds read low 0.981 | locus YMR078C, strain ctf18, active compounds read low 0.966 | locus YMR125W, strain sto1, active compounds read low 0.979 | locus YMR129W, active compounds read low 0.966 | locus YMR205C, strain PFK2, active compounds read low 1.04 | locus YMR223W, strain ubp8, active compounds read low 0.973 | locus YMR231W, strain pep5, active compounds read low 0.97 | locus YMR307W, strain GAS1, active compounds read low 1.05 | locus YNL067W, strain RPL9B, active compounds read low 0.97 | locus YNL071W, strain lat1, active compounds read low 0.975 | locus YNL128W, strain TEP1, active compounds read low 0.969 | locus YNL153C, strain GIM3, active compounds read low 1 | locus YNL183C, strain NPR1, active compounds read low 0.987 | locus YNL209W, strain ssb2, active compounds read low 0.995 | locus YNL233W, strain BNI4, active compounds read low 1.01 | locus YNL248C, strain rpa49, active compounds read low 0.978 | locus YNL250W, strain rad50, active compounds read low 0.974 | locus YNL271C, strain bni1, active compounds read low 0.973 | locus YNL298W, strain CLA4, active compounds read low 0.969 | locus YNL307C, strain MCK1, active compounds read low 0.983 | locus YNL322C, strain KRE1 (second series), active compounds read low 0.983 | locus YNL322C, strain KRE1, active compounds read low 0.998 | locus YNR049C, strain mso1, active compounds read low 0.988 | locus YNR052C, strain pop2, active compounds read low 0.969 | locus YOL006C, strain TOP1, active compounds read low 0.966 | locus YOL012C, strain htz1 0.82 | locus YOL147C, strain pex11, active compounds read low 0.974 | locus YOR001W, strain rrp6, active compounds read low 0.93 | locus YOR061W, strain CKA2, active compounds read low 1 | locus YOR069W, strain VPS5, active compounds read low 1.01 | locus YOR070C, strain gyp1, active compounds read low 0.989 | locus YOR080W, strain dia2, active compounds read low 0.984 | locus YOR083W, strain WHI5, active compounds read low 1.07 | locus YOR106W, strain vam3, active compounds read low 1.02 | locus YOR136W, strain idh2, active compounds read low 0.976 | locus YOR144C, strain elg1, active compounds read low 0.98 | locus YOR184W, strain ser1, active compounds read low 0.957 | locus YOR231W, strain MKK1, active compounds read low 1.03 | locus YOR265W, strain rbl2, active compounds read low 0.986 | locus YOR270C, strain vph1, active compounds read low 0.982 | locus YOR290C, strain snf2, active compounds read low 0.954 | locus YOR316C, strain cot1, active compounds read low 0.959 | locus YPL051W, strain arl3, active compounds read low 0.991 | locus YPL055C, strain LGE1, active compounds read low 1.01 | locus YPL078C, strain atp4, active compounds read low 1.03 | locus YPL106C, strain sse1, active compounds read low 1 | locus YPL240C, strain hsp82, active compounds read low 0.97 | locus YPL241C, strain CIN2, active compounds read low 1 | locus YPL256C, strain CLN2, active compounds read low 1.02 | locus YPR119W, strain clb2, active compounds read low 0.967 | locus YPR141C, strain kar3, active compounds read low 0.95 | locus YPR163C, strain tif3, active compounds read low 0.98 | locus YPR167C, strain met16, active compounds read low 0.968 | strain wtn01, active compounds read low 0.997
